In PubChem BioAssay AID1159580 (chemical genetic matrix, 2015):
The whole screen tested about 5,500 compounds, of which about 2,000 (36%) were called active. Roughly 18% stayed inconclusive and do not appear here. Rule as the data show it: active = normalized growth mostly below about 0.91 (no sharp cut-off); inconclusive = no clear call, values can overlap the other calls; inactive = mostly above about 0.92. This is one part of the list.

Test: chemical genetic growth profiling, strain panel (AID 1159580);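 also: tested at 20 µM; growth read once vehicle control cultures reached saturation at 30 °C; 1 = growth at the plate median or of vehicle wells; lower values mean less growth of the strain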
Details: S. cerevisiae deletion strains, growth OD
[1] = locus YDL101C, strain DUN1, active compounds read low
[2] = locus YHR030C, strain SLT2, active compounds read low
[3] = locus YAL013W, strain DEP1, active compounds read low
[4] = locus YBR229C, strain ROT2, active compounds read low
[5] = locus YDL134C, strain PPH21, active compounds read low
[6] = locus YDR150W, strain NUM1, active compounds read low
[7] = locus YEL061C, strain CIN8, active compounds read low
[8] = locus YGR078C, strain PAC10, active compounds read low
[9] = locus YGR229C, strain SMI1, active compounds read low
[10] = locus YHR087W, strain rtc3, active compounds read low
[11] = locus YJL187C, strain SWE1, active compounds read low
[12] = locus YJR043C, strain POL32, active compounds read low
[13] = locus YJR075W, strain HOC1, active compounds read low
[14] = locus YKL190W, strain CNB1, active compounds read low
[15] = locus YLR039C, strain RIC1, active compounds read low
[16] = locus YLR058C, strain SHM2 (second series), active compounds read low
[17] = locus YLR085C, strain ARP6, active compounds read low
[18] = locus YLR262C, strain YPT6, active compounds read low
[19] = locus YML094W, strain GIM5, active compounds read low
[20] = locus YMR219W, strain ESC1, active compounds read low
[21] = locus YMR263W, strain SAP30, active compounds read low
[22] = locus YNL153C, strain GIM3, active compounds read low
[23] = locus YNL298W, strain CLA4 (second series), active compounds read low
[24] = locus YNL322C, strain KRE1, active compounds read low
[25] = locus YNR030W, strain Alg12, active compounds read low
[26] = locus YOL006C, strain TOP1, active compounds read low
[27] = locus YPL055C, strain LGE1, active compounds read low
[28] = locus YPL241C, strain CIN2, active compounds read low
[29] = locus YPR135W, strain CTF4, active compounds read low

Measured: normalized growth

O=C(CO/N=C\c1ccc(Cl)cc1Cl)NNC(=S)Nc1cc(Cl)ccc1Cl
inactive: locus YAR019C, strain CDC15, active compounds read low 1 | locus YBL105C, strain PKC1, active compounds read low 0.992 | locus YBR135W, strain CKS1, active compounds read low 1 | locus YBR136W, strain MEC1, active compounds read low 1.01 | locus YBR160W, strain CDC28, active compounds read low 1 | locus YDL017W, strain CDC7, active compounds read low 1 | locus YDL028C, strain MPS1, active compounds read low 1 | [1] 0.978 | locus YDL108W, strain KIN28, active compounds read low 1.01 | locus YDL132W, strain cdc53, active compounds read low 1 | locus YDL214C, strain PRR2, active compounds read low 0.999 | locus YDR052C, strain DBF4, active compounds read low 1 | locus YDR054C, strain cdc34, active compounds read low 0.994 | locus YDR226W, strain ADK1, active compounds read low 0.994 | locus YDR477W, strain SNF1, active compounds read low 0.983 | locus YER123W, strain YCK3, active compounds read low 0.996 | locus YER133W, strain GLC7, active compounds read low 0.983 | locus YFL009W, strain cdc4, active compounds read low 0.996 | locus YFL029C, strain CAK1, active compounds read low 1.01 | locus YFR003C, strain YPI1, active compounds read low 0.997 | locus YFR019W, strain FAB1, active compounds read low 1 | locus YFR028C, strain CDC14, active compounds read low 0.994 | locus YGR040W, strain KSS1, active compounds read low 0.984 | locus YGR052W, strain FMP48, active compounds read low 1.02 | locus YGR092W, strain DBF2, active compounds read low 0.961 | [2] 1.01 | locus YHR079C, strain IRE1, active compounds read low 0.966 | locus YHR082C, strain KSP1, active compounds read low 1.14 | locus YHR205W, strain SCH9, active compounds read low 0.98 | locus YIL147C, strain SLN1, active compounds read low 1 | locus YJL095W, strain BCK1, active compounds read low 0.928 | locus YJL128C, strain PBS2, active compounds read low 0.992 | locus YJL157C, strain FAR1, active compounds read low 0.989 | locus YJR016C, strain ILV3, active compounds read low 1 | locus YJR066W, strain TOR1 (second series), active compounds read low 0.948 | locus YJR066W, strain TOR1, active compounds read low 1.15 | locus YKL048C, strain ELM1, active compounds read low 1 | locus YKL067W, strain YNK1, active compounds read low 1.03 | locus YKL101W, strain HSL1, active compounds read low 1 | locus YKL193C, strain SDS22, active compounds read low 1 | locus YKL203C, strain TOR2, active compounds read low 1.06 | locus YLR113W, strain HOG1, active compounds read low 1.01 | locus YLR133W, strain CKI1, active compounds read low 1.02 | locus YLR403W, strain SFP1, active compounds read low 0.97 | locus YML070W, strain DAK1, active compounds read low 0.995 | locus YMR001C, strain CDC5, active compounds read low 1 | locus YMR205C, strain PFK2 (second series), active compounds read low 1.01 | locus YMR277W, strain FCP1, active compounds read low 1 | locus YNL006W, strain LST8, active compounds read low 0.99 | locus YNL020C, strain ARK1, active compounds read low 1.01 | locus YNL161W, strain CBK1, active compounds read low 0.996 | locus YNL183C, strain NPR1, active compounds read low 1.09 | locus YNL207W, strain RIO2, active compounds read low 1.01 | locus YNL222W, strain SSU72, active compounds read low 0.993 | locus YNL307C, strain MCK1 (second series), active compounds read low 0.999 | locus YOL078W, strain AVO1, active compounds read low 1 | locus YOL136C, strain PFK27, active compounds read low 1.01 | locus YOR061W, strain CKA2, active compounds read low 1.02 | locus YOR119C, strain RIO1, active compounds read low 1.05 | locus YOR231W, strain MKK1, active compounds read low 1.05 | locus YOR329C, strain SCD5, active compounds read low 1.01 | locus YPL031C, strain PHO85, active compounds read low 0.995 | locus YPL153C, strain RAD53, active compounds read low 0.99 | locus YPL204W, strain HRR25, active compounds read low 0.991 | locus YPL209C, strain IPL1, active compounds read low 1 | locus YPL256C, strain CLN2, active compounds read low 1.02 | locus YPR025C, strain CCL1, active compounds read low 0.997 | locus YPR106W, strain ISR1, active compounds read low 0.992 | locus YPR111W, strain DBF20, active compounds read low 0.997 | strain NNK1, active compounds read low 0.997 | strain TSCII, active compounds read low 0.997

S=C(NCCCn1ccnc1)Nc1cc(Cl)ccc1Cl
inactive: [3] 1.02 | [4] 0.987 | locus YCL061C, strain MRC1, active compounds read low 0.979 | [1] 0.963 | [6] 1.01 | [7] 1.02 | [8] 0.982 | [9] 0.994 | [2] 0.745 | [10] 1.04 | [11] 1.01 | [12] 1 | [13] 0.979 | [14] 0.994 | [15] 0.973 | [16] 1.02 | [17] 0.839 | [18] 1.05 | [19] 1.01 | [20] 1 | [21] 1.01 | [22] 0.987 | [23] 0.971 | [24] 0.992 | [25] 1.01 | [26] 0.938 | [27] 1 | [28] 0.983 | [29] 0.754
active: [5] 0.868

Cc1ccc(Cl)cc1NC(=S)NCCO
inactive: [3] 1.01 | [4] 1.01 | [1] 1.01 | [5] 0.996 | [6] 1 | [7] 1.02 | [8] 1.02 | [9] 0.999 | [2] 1.02 | [10] 1.01 | [11] 1.01 | [12] 0.993 | [13] 0.992 | [14] 1 | [15] 1.02 | [16] 1.01 | [17] 1 | [18] 1.01 | [19] 1.05 | [20] 1 | [21] 0.989 | locus YMR307W, strain GAS1, active compounds read low 0.95 | locus YNL128W, strain TEP1, active compounds read low 1.02 | [22] 1.01 | [23] 1.03 | [24] 1 | [25] 0.96 | [26] 1.03 | [27] 1.02 | [28] 1 | [29] 1.11
